Bioassay records: PubChem, Broad Institute
Sampled rows, rich in hits. Any-hit rate of the full collection: about 4%.
DENV2 CPE rescue = inhibitors of DENV2 cytopathic effect; DENV2-infected cells, cytopathic effect rescue, plate reader; CPE inhibition, % at 9.99 µM; hit rate 1.7% among 350,000; AID 651640; in the data active means CPE inhibition above about 20%, passing the limit was not always enough; tested in BHK-21 cells
ERAP1 inh = inhibitors of human ERAP1 aminopeptidase; inhibition, % at 10.7 µM; Q9NZ08; hit rate 0.15% among 340,000; recombinant ERAP1, Leu-AMC fluorescence, 60 min;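 active means mean replicate inhibition of at least 30%, or all replicates individually reaching that 30% level; inactive means mean below 30% and not every replicate reaching it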
AF4-AF9 inh = MLL-AF4/AF9 protein interaction inhibition; P42568; AlphaScreen, biotin-AF4 peptide binding to FLAG-AF9; inhibition, % at 10 µM; hit rate 0.47% among 350,000; AID 651704;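 active means every replicate reaching a set inhibition limit, whatever the replicate mean, cut at about 25% in these data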
RAD52 inh = RAD52 (human) annealing inhibition; hit rate 0.46% among 360,000; recombinant RAD52 DNA annealing, FRET fluorescence; inhibition, % at 18.7 µM; AID 651710;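 active means every replicate showing at least 50% inhibition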
Target sequence (P43351 whole entry, looked up): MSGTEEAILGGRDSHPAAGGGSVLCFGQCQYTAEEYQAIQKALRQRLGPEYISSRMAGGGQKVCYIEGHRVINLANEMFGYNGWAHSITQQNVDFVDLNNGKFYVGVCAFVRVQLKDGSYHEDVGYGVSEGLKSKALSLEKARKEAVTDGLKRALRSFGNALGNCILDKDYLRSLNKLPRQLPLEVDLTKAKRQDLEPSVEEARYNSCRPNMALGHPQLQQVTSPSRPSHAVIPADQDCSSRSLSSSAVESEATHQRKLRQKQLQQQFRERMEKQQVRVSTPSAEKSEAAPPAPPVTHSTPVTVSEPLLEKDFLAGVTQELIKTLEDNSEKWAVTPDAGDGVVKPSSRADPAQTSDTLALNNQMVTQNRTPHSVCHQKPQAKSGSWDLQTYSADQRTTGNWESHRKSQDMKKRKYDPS
FGF22 binding = shifts melting point of recombinant human FGF22; Q9HCT0; hit rate 1.5% among 340,000; AID 651658; recombinant FGF22 thermal shift, SYPRO orange fluorescence; percent of sucrose octasulfate shift, DMSO zero; activity (Tm shift, normalised), % at 9.99 µM;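 active means mean Tm shift, scaled 0 neutral to 100 positive control, at about 1.3% or above, every replicate too, limit read from the data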
Target sequence (Q9HCT0 whole entry, looked up): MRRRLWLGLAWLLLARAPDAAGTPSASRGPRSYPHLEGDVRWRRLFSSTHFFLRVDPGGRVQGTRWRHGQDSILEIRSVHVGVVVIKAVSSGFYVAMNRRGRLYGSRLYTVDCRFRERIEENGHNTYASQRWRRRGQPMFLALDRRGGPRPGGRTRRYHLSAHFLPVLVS
Large screens that a line does not name were inactive.

COc1cccc(CN(C)CC(=O)Nc2ccccc2N2CCOCC2)c1OC	none
N#Cc1ccc(-c2ccc([C@H]3[C@@H](CO)N4CCCCN(C(=O)Nc5ccc(F)cc5)C[C@H]34)cc2)cc1	none
O=C(C1CCC1)N1CCCCN2[C@H](CO)[C@@H](c3ccc(C#CC4CCCC4)cc3)[C@H]2C1	none
CCOc1cc(N2CCOCC2)c(OCC)cc1NC(=O)c1ccc(C)cc1	none
Cc1noc(C)c1NC(=O)Nc1cccc2c1O[C@@H](CN(C)Cc1ccc(C(=O)O)cc1)[C@@H](C)CN([C@@H](C)CO)C2=O	DENV2 CPE rescue 45
CCOC(=O)C[n+]1ccc2c([nH]c3ccccc32)c1C	ERAP1 inh 51
C[C@@H]1CCCCO[C@@H](CN(C)C(=O)C2CCCCC2)[C@H](C)CN([C@@H](C)CO)C(=O)c2cc(NS(C)(=O)=O)ccc2O1	DENV2 CPE rescue inconclusive
Cn1c(SCC(=O)Nc2ccc(F)cc2)nnc1-c1cccnc1	DENV2 CPE rescue 21.9
OC(Cc1ccccc1)c1ncc(-c2ccc(Cl)cc2)[nH]1 (stereo not given)	none
O=[N+]([O-])c1ccc2c(c1)-c1ccccc1C2O (stereo not given)	ERAP1 inh 38.8
O=c1[nH]c(=O)c2cc([N+](=O)[O-])cc([N+](=O)[O-])c2[nH]1	FGF22 binding 43.1
OC[C@@H]1[C@@H](c2ccccc2)C2(CN(Cc3nccs3)C2)N1Cc1cccnc1	DENV2 CPE rescue 84
CC(NC(=O)C12CC3CC(CC(C3)C1)C2)C(=O)N/N=C/C1=C(N2CCOCC2)C(=C\c2ccccc2)/CC1 (stereo not given)	DENV2 CPE rescue 133
O=C(CNCc1ccccc1)Nc1ccccc1-c1ccccc1	FGF22 binding 44
CO[C@H]1CN(C)C(=O)c2cc(C#N)ccc2OCC[C@@H]2CC[C@@H](OC)[C@@H](CN(C)C(=O)[C@@H]1C)O2	none
COc1ccc(N=Nc2c(N)nn(C)c2N)cc1	FGF22 binding 44
COc1ccc(OC2C(=O)N(c3ccc(C)c(C)c3)C2c2ccc(OC)c(OC)c2)cc1 (stereo not given)	FGF22 binding 44
NC(=O)c1ccc(Nc2ccc([N+](=O)[O-])cc2[N+](=O)[O-])cc1	none
O=C(C1CC1)N1CC2(C1)[C@H](c1ccccc1)[C@H](CO)N2C(=O)CC1CC1	none (no result: FGF22 binding)
COc1ccc(C(=O)Nc2cc(Cl)ccc2N2CCOCC2)cc1S(=O)(=O)N1CCOCC1	none
O=C(N[C@@H]1CC[C@H](CCNS(=O)(=O)Cc2ccccc2)O[C@H]1CO)c1cnccn1	none
CCS(=O)(=O)N1CCC2(CC1)CN(Cc1ccccc1)[C@@H](CO)c1c2c2ccc(OC)cc2n1C	none
COc1ccc2c3c(n(C)c2c1)[C@H](CO)N(S(C)(=O)=O)CC31CCN(CC2CC2)CC1	none
O=C(C[C@H]1C=C[C@@H](NC(=O)c2ccccc2)[C@@H](CO)O1)NCCc1ccncc1	none
O=C(C[C@@H]1CC[C@@H](NC(=O)Nc2ccc(C(F)(F)F)cc2)[C@@H](CO)O1)NCCN1CCCC1	none
OC(CN1CCN(c2ccccn2)CC1)Cn1c2ccccc2c2ccccc21 (stereo not given)	none
COCC(=O)N(C)C[C@@H]1Oc2ncc(-c3cccc(OC)c3)cc2C(=O)N([C@@H](C)CO)C[C@@H]1C	none
COc1ccc(OCc2cc(=O)[nH]c3ccccc23)cc1	none
C[C@@H]1CN([C@@H](C)CO)C(=O)c2cc(NC(=O)Nc3ccc4c(c3)OCO4)ccc2O[C@H]1CN(C)C(=O)Nc1ccc(C(F)(F)F)cc1	none
CCOC(=O)N1CCN(Cc2cc(Cl)c3cccnc3c2O)CC1	AF4-AF9 inh 69.9
O=C(Nc1cccc(C(=O)NC2CCCC2)c1)c1ccccc1	none
Cc1ccc(S(=O)(=O)N[C@@H]2C=C[C@H](CC(=O)NCc3ccccc3F)O[C@H]2CO)cc1	none
C[C@@H]1CCCCO[C@H](CN(C)C(=O)C2CCCCC2)[C@@H](C)CN([C@H](C)CO)C(=O)c2cc(NC(=O)Nc3cccc4ccccc34)ccc2O1	FGF22 binding 1.3
COc1ccc(S(=O)(=O)N(C)C[C@@H]2Oc3ccc(NS(=O)(=O)c4cccs4)cc3C(=O)N([C@H](C)CO)C[C@H]2C)cc1	none
CC(C)C[C@@]12C(=O)N(c3cccc(Cl)c3)C(=O)N1[C@H](c1ccc(Cl)cc1)[C@@H]1C(=O)N(C3CCCCC3)C(=O)[C@@H]12	FGF22 binding 1.6
CN1c2ccc(-c3cccc(F)c3)cc2[C@H]2[C@H](CCN2C(=O)Cc2cccnc2)[C@H]1CO	DENV2 CPE rescue 113.3 (no result: ERAP1 inh, AF4-AF9 inh, RAD52 inh, FGF22 binding)
C[C@@H]1CN([C@H](C)CO)C(=O)c2c(c3ccccc3n2C)-c2ccccc2CO[C@@H]1CN(C)Cc1cccc2c1OCCCO2	DENV2 CPE rescue 28.0
CCCNC(=O)c1cc2c(c(-c3cccc(-c4cccc(OC)c4)c3)n1)[C@H](CCO)N([S@@](=O)C(C)(C)C)C2	none (no result: RAD52 inh)
CN1C(=O)c2cc(NC(=O)C3CCCC3)ccc2OC[C@H]2O[C@H](CC(=O)NCCc3ccncc3)CC[C@H]21	DENV2 CPE rescue 166
Cc1cccc(Cl)c1OCCN1CCCC1	DENV2 CPE rescue 70.5
CC(=O)/C(C#N)=C1\NC(=O)C(Cc2ccc(C)c(Cl)c2)S1 (stereo not given)	DENV2 CPE rescue 87
CCOc1cc(N2CCOCC2)c(OCC)cc1NC(=O)CN1CCC(Cc2ccccc2)CC1	AF4-AF9 inh 28.9
Cc1noc(C)c1NC(=O)Nc1cccc2c1O[C@@H](CN(C)Cc1ccc(-c3ccccc3)cc1)[C@H](C)CN([C@H](C)CO)C2=O	DENV2 CPE rescue 39
CCOC(=O)C1=CC[C@H]2c3c(c4ccc(OC)cc4n3C)C(=O)C1N2S(=O)(=O)c1ccc(C)cc1	DENV2 CPE rescue 31
CCOC(=O)Cc1c(Cl)c2ccccc2[nH]c1=O	FGF22 binding 43
CC(C)C#Cc1cnc2c(c1)C(=O)N([C@H](C)CO)C[C@H](C)[C@@H](CN(C)C(=O)c1ccc3c(c1)OCO3)O2	none
Cc1ccc(-c2ccccc2[C@H]2[C@@H](CO)N(S(C)(=O)=O)[C@H]2C#N)cc1	RAD52 inh 101 (no result: FGF22 binding)
CC(C)NC(=O)Nc1ccc2c(c1)C(=O)N(C)[C@@H]1CC[C@H](CC(=O)NCC(F)(F)F)O[C@H]1CO2	none (no result: ERAP1 inh, AF4-AF9 inh, RAD52 inh)
O=C(NCc1cccc(F)c1)Nc1nnc([C@H]2C[C@H](O)[C@@H](CO)O2)s1	DENV2 CPE rescue 31
O=C(Nc1ccc(-c2nnc3n2CCCCC3)cc1)c1cc2ccccc2o1	FGF22 binding 44
O=C(O)c1cccc(-n2sc3ccccc3c2=O)c1	ERAP1 inh 90.3
Cc1ccc(CN2C(=O)CCC2C(=O)NCCN2CCN(c3cccc(Cl)c3)CC2)cc1 (stereo not given)	ERAP1 inh 30.6
Cc1cccc(S(=O)(=O)N2CCCCN3[C@H](CO)[C@@H](c4ccc(-c5ccccc5)cc4)[C@H]3C2)c1	RAD52 inh 52.5
CCC(CC)NC(=O)c1nn(Cc2ccccc2)c(=O)c2ccccc12	none
